Screening results (PubChem BioAssay)
M1 ag = agonists of M1 muscarinic receptor; CHO-M1 cells, Fluo-4 calcium fluorescence, agonist mode; stronger effect = higher value; AID 626; actives 3% (n = 64,000); B-score at 10 µM;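 active = fluorescence rise, raw or as B-score row- and column-corrected plate score, outside the 99.7% band of its plate's samples, either direction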
M1 antag = blocks the rat M1 muscarinic receptor response to acetylcholine | P08482 | AID 628 | CHO-M1 cells, Fluo-4 calcium, ACh EC80 antagonist mode; stronger effect = lower value | B-score at 10 µM | actives 3.4% (n = 64,000);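 active = calcium fluorescence response, raw or row-and-column corrected B-score, differing from the plate sample mean either way at a set confidence level, mostly lower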
Target sequence (P08482 whole entry, looked up): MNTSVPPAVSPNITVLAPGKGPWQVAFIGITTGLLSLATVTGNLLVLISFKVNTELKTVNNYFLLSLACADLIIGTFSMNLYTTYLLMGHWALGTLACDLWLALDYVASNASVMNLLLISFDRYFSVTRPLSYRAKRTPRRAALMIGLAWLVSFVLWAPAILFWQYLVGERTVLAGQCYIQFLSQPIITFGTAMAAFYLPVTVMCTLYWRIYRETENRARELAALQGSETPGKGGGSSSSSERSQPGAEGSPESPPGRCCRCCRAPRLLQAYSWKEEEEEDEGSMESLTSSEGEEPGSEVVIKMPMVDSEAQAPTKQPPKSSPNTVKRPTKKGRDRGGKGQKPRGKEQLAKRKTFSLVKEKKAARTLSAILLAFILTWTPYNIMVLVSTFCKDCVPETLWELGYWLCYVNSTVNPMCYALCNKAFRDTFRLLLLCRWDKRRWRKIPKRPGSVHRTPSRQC
mHtt clearance = mutant huntingtin protein clearance; HeLa Exon1htt(103Q)mCFP, aggregate imaging; zero = plate's median compound well; AID 853; actives 0.42% (n = 47,000); inhibition, % at 1.5 µM;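 active = inhibition of aggregate fluorescence above about 70%, also judged a hit by eye on the cell image, limit read from the data, passing the limit was not always enough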;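 also: cells exposed to compound for three days before fixation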
D1 allo mod = D1 dopamine receptor (human) allosteric modulation; P21728; B-score at 10 µM; HEK293 D1, CRE-luciferase, dopamine EC30 potentiation; actives deviate in either direction; actives 5.9% (n = 58,000); AID 641;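 active = luminescence count or its row- and column-corrected plate score outside the 99.7% band of the plate's sample wells, on either side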
M1 antag confirm = M1 muscarinic receptor (rat) antagonism, confirmed; AID 677; calcium response (max-min fluorescence) at 10 µM; shares compounds with M1 antag; actives 43% (n = 1,700); CHO-M1 cells, Fluo-4 calcium, ACh EC80 antagonism; stronger effect = lower value;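 active = calcium response below the same-plate mean of wells given acetylcholine alone at its 80%-effect dose, minus 3 SD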;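 also: raw fluorescence intensity difference in arbitrary instrument units and not normalized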
mGluR4 antag = acts on human mGluR4 in M1 antagonist selectivity test; fluorescence response (max-min) at 10 µM; CHO-mGluR4 calcium flux, Fluo-4 fluorescence, glutamate EC80; stronger effect = lower value; shares compounds with M1 antag; actives 0.9% (n = 1,700);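 active = fluorescence response below the plate's average for near-maximal glutamate wells, less 3 SD of those wells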;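 also: raw unnormalized fluorescence span taken in the window right after glutamate addition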
Numbers without * were called inactive. This is a sample that favours compounds with a hit; in the whole collection about 9.1% have one here.

COc1cc(C2N(c3ccc(F)cc3)C(=O)C3CCCN32)cc(OC)c1OC (configuration not stated) was read as M1 ag -0.161, M1 antag -4.36*, mHtt clearance -256.8, D1 allo mod -0.39, M1 antag confirm 634 and mGluR4 antag 237.
`CC1Cc2nc(SCC(N)=O)n(Cc3ccccc3)c(=O)c2S1` (configuration not stated) gave M1 ag 0.271, M1 antag -0.73 and D1 allo mod 2.24.
For CCn1c(SCc2ccccc2)nnc1-c1ccc(S(=O)(=O)N2CCCCC2)cc1 the results were M1 ag 0.305, M1 antag -2*, mHtt clearance 29.0, M1 antag confirm 504 and mGluR4 antag 225.
`Cn1c(CCN2CCCCC2)nc2cc(NC(=O)NC3CCCCC3)ccc21` gave M1 ag -0.333, M1 antag -4.72*, D1 allo mod -1.52, M1 antag confirm 263* and mGluR4 antag 228.
For CN(C)c1nc(N)nc(Cn2ccnc2)n1 the results were M1 ag 0.793, M1 antag 0.13, mHtt clearance -32.1 and D1 allo mod 0.728.
Cc1ccc(N(C=NC#N)CC(=O)N2CCN(c3ccccc3)CC2)cc1 was read as M1 ag 0.2, M1 antag -3.39*, mHtt clearance -36.1, D1 allo mod 0.632, M1 antag confirm 565 and mGluR4 antag 212.
Cc1nc2sc3c(c2c2nnc(SCC(=O)NCc4ccco4)n12)CCCC3 was read as M1 ag -1.04, M1 antag -2.74*, D1 allo mod 1.55, M1 antag confirm 618 and mGluR4 antag 215.
`CCOC(=O)CCSCC(=O)Nc1nnc(C)s1` gave M1 ag -0.253, M1 antag -2.4*, D1 allo mod -0.384, M1 antag confirm 603 and mGluR4 antag 241.
`O=C1OC(C(=O)O)Cc2ccccc21` (configuration not stated) gave mHtt clearance 16.8.
Screening CCCCP(=O)(CCCC)c1ccccc1C(=O)O returned M1 ag 0.262, M1 antag -3.73*, D1 allo mod -0.0296, M1 antag confirm 666 and mGluR4 antag 172.
`CC1Cc2ccccc2N1C(=O)CCn1c(=O)sc2ccccc21` (configuration not stated) gave M1 ag 2.12, M1 antag -0.00829 and D1 allo mod 0.275.
For Cc1ccc(C)c(N2CCN(C(=O)CNS(=O)(=O)c3cccs3)CC2)c1 the results were mHtt clearance 31.3.
`COc1ccccc1-n1c(C)nnc1SCC(=O)Nc1cccc(C(C)=O)c1` gave M1 ag -0.517, M1 antag -2.68*, mHtt clearance -139.6, D1 allo mod -0.00973, M1 antag confirm 649 and mGluR4 antag 226.
For O=C(NCCCN1CCC(Cc2ccccc2)CC1)C1CC(=O)N(C2CCCC2)C1 (configuration not stated) the results were M1 ag -0.0109, M1 antag -3.32*, D1 allo mod -1.53, M1 antag confirm 508* and mGluR4 antag 255.
`Cc1ccccc1OCCCN1CCCC1` gave M1 ag -0.572, M1 antag -0.144, mHtt clearance -79.9 and D1 allo mod -0.964.
`CC(C)C(c1nnnn1C(C)(C)C)N1CCN(c2cccc(Cl)c2)CC1` (configuration not stated) gave M1 ag 0.679, M1 antag 1.12, mHtt clearance 5.0 and D1 allo mod -1.1.
`CCOc1ccc(OCCOc2ncnc3ccccc23)cc1` gave mHtt clearance 33.3.
For COc1ccccc1NC(=O)CSc1nnc(CNC(=O)COc2ccc(Cl)cc2)o1 the results were M1 ag -0.0271, M1 antag -2.84*, D1 allo mod 0.35, M1 antag confirm 685 and mGluR4 antag 245.
Screening O=C(NCc1cccnc1)NC1(C(F)(F)F)Oc2ccc(Cl)cc2O1 (configuration not stated) returned M1 ag -0.1, M1 antag -1.58*, mHtt clearance -10.2, M1 antag confirm 410* and mGluR4 antag 246.
